{"source": "ChEMBL document CHEMBL4513216", "about": "“Probing the Open Global Health Chemical Diversity Library for Multistage-Active Starting Points for Next-Generation Antimalarials” (ACS Infect Dis, 2020)", "note": "Among all 69,000 compounds or so, about 8,600 (12%) showed an effect of 50% or more. For the sample, strong results were picked, then their nearest neighbours and some compounds at random."}
{"tested_on": "Plasmodium berghei", "test": "Screen against P. berghei liver stage (PbLuc), transformed with Luciferase, at 10uM", "assay_type": "functional, HepG2", "conditions": "tested at 10 uM", "units": {"INHIBITION": "%"}}
{"smiles": "COCCN1CCCC12CCN(C(=O)CC1CCCC1)CC2", "INHIBITION": 32.4}
{"smiles": "Cc1ccccc1CSc1nc(N)cc(N2CCOC(C(N)=O)C2)n1", "note": "(stereo not drawn)", "INHIBITION": -19.2}
{"smiles": "COCCC1(CO)CCCN(C(=O)c2cc(Cl)ccc2F)C1", "note": "(stereo not drawn)", "INHIBITION": -2.43}
{"smiles": "CCc1nc(CN2CCCC(Cn3nc(C)nc3C)C2)no1", "note": "(stereo not drawn)", "INHIBITION": 33.3}
{"smiles": "COc1c(C2CCCN2C(=O)c2cccc(C)n2)c(C)nn1C", "note": "(stereo not drawn)", "INHIBITION": 1.78}
{"smiles": "COCCNC(=O)[C@H]1C[C@@H]2CCN(c3ccncn3)C[C@H]2O1", "INHIBITION": 7.53}
{"smiles": "COc1ccccc1CNC(=O)Cn1nc(-c2ccc(F)cc2)oc1=O", "INHIBITION": -16.1}
{"smiles": "O=C1N(CCO)CCCC12CCN(Cc1nnc(C3CC3)o1)C2", "note": "(stereo not drawn)", "INHIBITION": 61.1}
{"smiles": "CN1CCN(CCCNC(=O)C2CCCCC2)CC1", "INHIBITION": -24}
{"smiles": "c1cnc(N2CCO[C@H]3[C@H](OCCN4CCCC4)CC[C@@H]32)nc1", "INHIBITION": 43.8}
{"smiles": "Cc1nc(C(C)C)sc1C(=O)NCCn1nc2ccccn2c1=O", "INHIBITION": -22.5}
{"smiles": "Cc1noc(C)c1C(=O)NCCSCc1cccs1", "INHIBITION": 29.5}
{"smiles": "COc1ccc(CN2CC(O)CN(C(=O)CC(C)C)CC2=O)cc1", "note": "(stereo not drawn)", "INHIBITION": 19.2}
{"smiles": "O=C(CCCn1ccnc1)NC1CCCN(c2ccccc2Cl)C1", "note": "(stereo not drawn)", "INHIBITION": 88}
{"smiles": "CN(C)Cc1ccnc(C2CN(CCc3ccccc3)CCO2)n1", "note": "(stereo not drawn)", "INHIBITION": 17.4}
{"smiles": "CCCc1nc(CN2CCOC(Cn3cccn3)C2)no1", "note": "(stereo not drawn)", "INHIBITION": -43.5}
{"smiles": "Cc1ccc(C(=O)N2CCCN(C)c3ccc(F)cc32)o1", "INHIBITION": 16.5}
{"smiles": "Cn1cnc2c1CCN(CC(=O)NC1CCCCNC1=O)C2", "note": "(stereo not drawn)", "INHIBITION": -7.72}
{"smiles": "CC(C)OCc1ncn2c1CN(Cc1cnn(C)c1)CCC2", "INHIBITION": -7.24}
{"smiles": "Cc1cnc(-c2nc(NC3CCCC3)ncc2-c2onc(C)c2C)cn1", "INHIBITION": -29.8}
{"smiles": "N#Cc1ccc(CNC(=O)NC2CCN(CC(F)(F)F)C2)cc1", "note": "(stereo not drawn)", "INHIBITION": 52}
{"smiles": "O=C(C1CCCC1)N1CCn2c(nnc2C2CCCNC2)C1", "note": "(stereo not drawn)", "INHIBITION": -1.45}
{"smiles": "Cc1ccoc1CNCc1nnc2n1CCCC2C(F)(F)F", "note": "(stereo not drawn)", "INHIBITION": 47.4}
{"smiles": "Cc1cnn(C2CCCN(C(=O)CCCOc3ccccc3F)C2)c1", "note": "(stereo not drawn)", "INHIBITION": -27.8}
{"smiles": "NC(=O)CS(=O)(=O)Cc1cc(Cl)c2c(c1)OCCCO2", "INHIBITION": -125}
{"smiles": "Cc1cnn(CC2CCCN2C(=O)c2cc(Cl)ccc2F)c1", "note": "(stereo not drawn)", "INHIBITION": 22.9}
{"smiles": "CCN(CCN(C)C)c1nc(CCN)nc2sc(C)c(C)c12", "INHIBITION": 71}
{"smiles": "Cn1nc(C(C)(C)C)cc1NC(=O)Cn1ccccc1=O", "INHIBITION": 54.3}
{"smiles": "CN1C[C@H](O)[C@]2(CCN(Cc3ccc(OC(F)(F)F)cc3)C2)S1(=O)=O", "INHIBITION": 26}
{"smiles": "CCC1COC2(CCN(C(=O)c3ccco3)CC2)C1", "note": "(stereo not drawn)", "INHIBITION": 22.9}
{"smiles": "Cc1cn([C@@H]2CC3(CCNCC3)OC[C@@]2(C)O)c(=O)[nH]c1=O", "INHIBITION": 37.1}
{"smiles": "COc1ccc(S(=O)(=O)N2CCc3ccc(Cl)cc32)cc1C(=O)O", "INHIBITION": -54.6}
{"smiles": "CC(=O)N1CCN(c2cc(CCNC(=O)C(C)C)nc(C3CC3)n2)CC1", "INHIBITION": 18.3}
{"smiles": "Cn1cc2ncn(CCC3CCN(Cc4ccccc4)C3)c(=O)c2n1", "note": "(stereo not drawn)", "INHIBITION": 42.1}
{"smiles": "Cn1cc(C(=O)N2CCCC(Cc3cccc4ncccc34)C2)cn1", "note": "(stereo not drawn)", "INHIBITION": 85.7}
{"smiles": "CC(C)COC(C)C(=O)NCc1ccc(F)cc1", "note": "(stereo not drawn)", "INHIBITION": -27.8}
{"smiles": "COc1cccc(CNc2cc(N3CCCC3CO)ncn2)n1", "note": "(stereo not drawn)", "INHIBITION": -14.6}
{"smiles": "CC(C)Nc1cc(N2CCC(n3cc(C4CC4)nn3)CC2)ncn1", "INHIBITION": 24.7}
{"smiles": "Cc1nnc(CN2CCCC2c2ccsc2)o1", "note": "(stereo not drawn)", "INHIBITION": 53.9}
{"smiles": "CCN1CCCC1CNCc1cc2cc3c(cc2[nH]c1=O)OCCO3", "note": "(stereo not drawn)", "INHIBITION": 58.2}
{"smiles": "COCC1CN(Cc2ccc(C)s2)Cc2nnn(C)c21", "note": "(stereo not drawn)", "INHIBITION": 21.4}
{"smiles": "Cc1ccc(C(=O)N2CCCC(n3cccn3)C2)cc1S(C)(=O)=O", "note": "(stereo not drawn)", "INHIBITION": 23.95}
{"smiles": "Cc1cnn(CC2CCCCN2C(=O)c2cccnc2N(C)C)c1", "note": "(stereo not drawn)", "INHIBITION": 15.5}
{"smiles": "C=Cn1ncc(CN2C[C@@H]3CCCN3C[C@H]2CCSC)c1C", "INHIBITION": 30.1}
{"smiles": "O=C(Cc1ccc(O)c(Cl)c1)N1CCCCC1CCn1cccn1", "note": "(stereo not drawn)", "INHIBITION": 60.1}
{"smiles": "Cc1ccc2c(c1)C(NC(C)C)CC21CCNCC1", "note": "(stereo not drawn)", "INHIBITION": -46.4}
{"smiles": "O=C(Cn1cccn1)NCC1CCCN(Cc2ccccc2)C1", "note": "(stereo not drawn)", "INHIBITION": 13.7}
{"smiles": "CNS(=O)(=O)c1ccc(CNC(=O)N(C)CC(C)C)cc1", "INHIBITION": 18.3}
{"smiles": "COCc1cc(N2CCOC(c3ccc(F)cc3)C2)ncn1", "note": "(stereo not drawn)", "INHIBITION": 38.3}
{"smiles": "Cc1ccn2ncc(C(=O)N3CCCC(n4nc(C)nc4C)C3)c2n1", "note": "(stereo not drawn)", "INHIBITION": 11.5}
{"smiles": "CN1CC[C@H](N(Cc2ccccc2)Cc2ccccc2)C[C@H](O)C1", "INHIBITION": 32.1}
{"smiles": "COc1ccc2[nH]cc(C(=O)N3C[C@@H](O)[C@H](N4CCCC4)C3)c2c1", "INHIBITION": 11.8}
{"smiles": "Cc1nnc(CNC(=O)CC2CCc3ccccc32)o1", "note": "(stereo not drawn)", "INHIBITION": 13}
